MPTP block = permeability transition pore inhibition. isolated mouse mitochondria, Ca2+ swelling absorbance, 30 min. 360,000 compounds, 1.4% hits. AID 602449. inhibition, % at 10 µM;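 active means inhibition of 50% or more, scaled per plate between neutral and stimulator controls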;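 further: 0% = DMSO wells given calcium and 100% = 1 mM EGTA wells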
NadD block = inhibitors of Staphylococcus aureus NadD; inhibition, % at 20 µM; purified NadD enzyme, colorimetric absorbance read-out; 360,000 compounds, 0.78% hits; AID 602399; in the data active means inhibition above about 26%
aDG glyco act = increases alpha dystroglycan glycosylation | AID 624168 | Pro5-aDG cells, alpha-DG glycosylation AlphaScreen (IIH6); 0% Pro5, 100% B10-LARGE cell signal | activation, % at 10 µM | 360,000 compounds, 0.22% hits;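 active means activation of at least 8% versus controls, or a plate z-score of at least 8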;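 further: Pro5 are CHO cells carrying HIG-tagged alpha-DG that lacks glycosylation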
TAG inh = triacylglycerol accumulation inhibition; 230,000 compounds, 0.66% hits; H9c2 cells, Nile Red lipid (TAG) fluorescence; cells loaded with 200 µM oleic acid; inhibition, % at 12.5 µM; AID 651582;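 active means pattern-corrected inhibition of lipid staining of at least 50% with the nuclear-stain viability signal not falling by more than 50%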;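 further: 0% = DMSO wells and 100% = triacsin C control wells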
NadD inh conf = confirmation of Staphylococcus aureus NadD inhibitors; AID 624309; shares compounds with NadD block; inhibition, % at 20 µM; 2,000 compounds, 13% hits; purified S. aureus NadD, colorimetric enzyme assay; in the data active means inhibition mostly above about 42%, no sharp cut-off; inactive means mostly below about 42%
* marks the source's active call; other numbers are inactive results. In the library only some 2.7% were active in any assay of this set; here they are far more common.

`O=C1c2ccc(-c3ccc(Cl)c(C(F)(F)F)c3)cc2S(=O)(=O)c2cccc(C(=O)N3CCN(c4ncc(Br)cn4)CC3)c21` gave MPTP block 0, NadD block 52*, aDG glyco act 0, TAG inh 35 and NadD inh conf 1.
For Cc1ccccc1OCc1nnc(SCC(=O)Nc2ccc3nc(SCC(=O)Nc4ccccc4)sc3c2)n1C the results were MPTP block 4, NadD block 32*, aDG glyco act 0 and NadD inh conf 3.
`CCCn1c(C(C)Nc2nc(-c3ccc(C)cc3)cs2)nc2cc(Cl)c(Cl)cc21` (configuration not stated) gave MPTP block 4, NadD block 17 and aDG glyco act 0.
Cc1cc2nc(-c3cccc(Br)c3)c(Cc3cccc(Cl)c3)n2c(C)c1Br was read as MPTP block 1, NadD block 35*, aDG glyco act 0 and NadD inh conf 15.
CCN(Cc1ccccc1)S(=O)(=O)c1ccc(C(=O)Nc2nnc(-c3ccccc3OC)o2)cc1 was read as MPTP block -24, NadD block 54*, aDG glyco act 1, TAG inh -15 and NadD inh conf 26*.
O=[N+]([O-])c1cccc(SSc2cccc([N+](=O)[O-])c2)c1 was read as MPTP block 10, NadD block 44*, aDG glyco act 0, TAG inh -9 and NadD inh conf 58*.
For CC(C(=O)Nc1ccccc1Br)c1ccc([N+](=O)[O-])cc1 (configuration not stated) the results were MPTP block 2, NadD block -1 and aDG glyco act 0.
`CC1=CC(C)C(=O)N(CCN2CCOCC2)C(C)=C1` (configuration not stated) gave MPTP block 0, NadD block -3, aDG glyco act 0 and TAG inh 4.
COCCn1c(SC(C)C(=O)NCC2CCCO2)nc2sc3c(c2c1=O)CCC3 (configuration not stated) was read as MPTP block 0, NadD block 0, aDG glyco act 0 and TAG inh 30.
Screening COCCn1c(=NC(=O)c2ccc(S(=O)(=O)N3CCc4ccccc4C3)cc2)sc2cc(S(N)(=O)=O)ccc21 returned MPTP block -17, NadD block 71*, aDG glyco act 2 and NadD inh conf 36.
O=C(CSc1nc(-c2ccccc2)c(-c2ccccc2)o1)NC1CCS(=O)(=O)C1 (configuration not stated) was read as MPTP block 0, NadD block -1, aDG glyco act 0 and TAG inh 4.
Screening CCCn1nc(C(=O)Nc2ccc3c(c2)OCCO3)c2ccccc2c1=O returned MPTP block 1, NadD block -4, aDG glyco act 0 and TAG inh -3.
COc1ccc(-c2sc3ccc(OC)cc3c2C#CCCO)cc1 was read as MPTP block 2, NadD block -12, aDG glyco act 1 and TAG inh -18.
For O=C1NC[C@H](Cc2ccc(O)cc2)N(C[C@@H]2CCCN2C[C@H](Cc2ccccc2)N2C[C@H](Cc3ccc(O)cc3)N(CC3CCCCCC3)C(=O)C2=O)C1=O the results were MPTP block -6, NadD block 39*, aDG glyco act 0 and NadD inh conf 46.
CC(C)C[C@@H](CNCC(=O)[C@H](CC(=O)O)NC(=O)c1[nH]cnc1C(=O)N[C@H](CN)CC(C)C)NC(=O)c1nc[nH]c1C(=O)N[C@@H](Cc1ccccc1)C(=O)O was read as MPTP block -1, NadD block 35*, aDG glyco act 0, TAG inh 6 and NadD inh conf 52*.
`CCOc1ccc(CCN2C(=S)N([C@@H](Cc3ccc(O)cc3)CN3CCC[C@@H]3CN3C(=S)NC[C@@H]3Cc3ccc(O)cc3)C[C@@H]2Cc2ccc(O)cc2)cc1` gave MPTP block -1, NadD block 36*, aDG glyco act 0 and NadD inh conf 23.
CC(CCC(=O)NN)C1CCC2C3CCC4CC(O)CCC4(C)C3CCC12C (configuration not stated) was read as MPTP block -2, NadD block 38*, aDG glyco act 0, TAG inh -7 and NadD inh conf 6.
For CCCCN1C(=O)C(CC(=O)NC(c2ccccc2)c2ccccc2)CC(C(=O)N(C(C)C)C(C)C)=C1C (configuration not stated) the results were MPTP block 1, NadD block 3, aDG glyco act 0 and TAG inh 13.
`CCOC(=O)CN(C(=O)CSc1nnc2c(n1)[nH]c1ccc(F)cc12)c1ccccc1` gave MPTP block 13, NadD block 6, aDG glyco act 0 and TAG inh -1.
COc1cc(NC(=O)c2cc(S(=O)(=O)N3CCCCC3)c[nH]2)cc(OC)c1 was read as MPTP block -2, NadD block 9, aDG glyco act 0 and TAG inh 17.
For COc1cc(Cl)c(C)cc1NC(=O)CSc1sc2c(O)cc(=O)[nH]c2c1C#N the results were MPTP block 1, NadD block 42*, aDG glyco act 0 and NadD inh conf 27.
